Compound activity as filed in PubChem BioAssay.
TGFb SMAD3 inh – inhibitors of TGF-b signaling; HepG2 CAGA-GFP TGF-b/SMAD3 reporter, GFP fluorescence, 18 h; TGF-beta stimulated, 500 pg/mL final; Potency, µM (highest dose often 46.1 µM), usual class: inhibitors; 410,000 compounds, 1.2% hits; note: nearly all actives have a fitted effect of over 65% in size
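Smad-responsive CAGA-GFP expression was quantified in HEPG2 cells exposed to compounds and 500 pg/mL final TGF-beta for 18 h at 37 degrees C; unstimulated wells defined full inhibition.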
GLP1R ag – activates the human GLP-1 receptor; P43220; HEK293 GLP-1R CRE-luciferase, luminescence, 4-6 h; cells express a hypersensitive GLP-1R form; Potency, µM (doses to about 45.6 µM), most hits filed as activators; 380,000 compounds, 0.007% hits
Target sequence (P43220 whole entry, looked up): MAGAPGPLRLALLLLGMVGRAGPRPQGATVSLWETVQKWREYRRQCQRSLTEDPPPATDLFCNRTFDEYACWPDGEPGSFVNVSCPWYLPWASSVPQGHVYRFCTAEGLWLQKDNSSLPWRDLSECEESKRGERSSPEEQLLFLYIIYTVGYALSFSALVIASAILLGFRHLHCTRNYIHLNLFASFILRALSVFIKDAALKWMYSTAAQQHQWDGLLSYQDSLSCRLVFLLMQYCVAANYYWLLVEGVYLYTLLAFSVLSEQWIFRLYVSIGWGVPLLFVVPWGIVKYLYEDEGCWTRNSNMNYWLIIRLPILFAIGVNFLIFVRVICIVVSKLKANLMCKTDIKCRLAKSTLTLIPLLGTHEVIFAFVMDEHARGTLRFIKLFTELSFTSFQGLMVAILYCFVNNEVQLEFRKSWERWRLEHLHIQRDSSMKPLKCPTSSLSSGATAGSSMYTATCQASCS
GLP1R inv ag – inverse agonists of human GLP-1 receptor | P43220 | HEK293 GLP-1R CRE-luciferase, luminescence, 24 h; GLP-1R form is constitutively active | Potency, µM (top dose mostly 38.3 µM), actives largely listed as inhibitors | 410,000 compounds, 1.6% hits; note: nearly all actives have a fitted effect of over 55% in size
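Seeding at 200 cells/uL, 12 h culture, 24 hr compound treatment, then luciferase reagent and a luminescence read; cells are HEK293 stably expressing a constitutively active GLP-1R plus cAMP-responsive luciferase.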
HepG2 tox – kills HepG2 cells in TGF-b inhibitor counter-screen. HepG2 CAGA-GFP viability, ATP luminescence, 18 h. Potency, µM (highest dose often 46.1 µM), most hits filed as cytotoxic. 410,000 compounds, 0.76% hits
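CellTiter-Glo luminescence gave cytotoxicity after 18 hours at 37 degrees C. The cells were HepG2 CAGA-GFP in 1% FBS DMEM, stimulated with 500 pg/mL TGF-beta after compound addition. %Activity was normalised to no-cell wells (complete cell-killing) and DMSO (no toxicity), and curves were fitted and classified.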
ATXN2 expr inh – reduces ATXN2 reporter expression in HEK-293 cells; AID 1745845; Potency, µM (titrated, usually from 57 µM), actives largely listed as inhibitors; HEK-293 ATXN2-luciferase reporter, luminescence, 24 h; 360,000 compounds, 0.72% hits; note: nearly all actives have a fitted effect of over 55% in size
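qHTS (up to 57 uM final) was run with 24 h compound exposure of reporter cells at 37 °C. Each well was multiplexed: SteadyGlo luminescence measured ATXN2-luciferase expression after a fluorogenic Gly-Phe-AFC viability readout (25 uM final).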
S2 tox – viability counter-screen for ATXN expression inhibitors | S2 cells (HEK-293 line with an ATXN2-luciferase reporter) viability, CellTiter-Fluor protease fluorescence, 24 h | Potency, µM (series often up to 56.7 µM), most hits filed as cytotoxic | 400,000 compounds, 0.49% hits; note: nearly all actives have a fitted effect of over 40% in size
Hits are given with their value; - = inactive; ? = inconclusive; . = no result shown; [ ] = dose if it differs, or a comment. Rows were chosen to be rich in hits. Some 3.7% of all compounds tested hit in one or more screens of this group. Calls come from the whole dose curve; as a rule, active = well fitted curve in the direction sought with a large enough effect; inconclusive = small, poorly fitted or top-dose-only effect, or another doubt; inactive = no such curve, though single readings can be large; an effect the other way counts as inactive or inconclusive.

SMILES | TGFb SMAD3 inh | GLP1R ag | GLP1R inv ag | HepG2 tox | ATXN2 expr inh | S2 tox
CC(C)(C)c1cc(C(=O)NNc2ccc(OC(F)(F)F)cc2)n(Cc2ccccc2)n1 | ? | - | 2.2µM | - | - | -
CCN1CCc2c(sc(NC(=O)c3ccc(S(=O)(=O)N4CCCC(C)C4)cc3)c2C(=O)OC)C1 (stereo not drawn) | - | - | ? | - | - | .
O=C(NCCc1nnc2n1CCN(Cc1ccccn1)CC2)c1ccc(F)cc1 | . | . | . | . | . | -
Cc1ccn2c(NC3CCCCC3)c(-c3cccc(-c4cccc(Cl)c4)c3)nc2c1 | ? | - | 4µM | - | - | -
O=C(Nc1cc(Cl)cc(Cl)c1)c1ccc(F)c(S(=O)(=O)NCc2ccccc2Cl)c1 | ? | . | ? | - | . | .
Cc1cc(C)c(O)c(-c2n[nH]c3c2C(c2cccc(O)c2)N(Cc2ccco2)C3=O)c1 (stereo not drawn) | ? | - | ? | - | - | 28.2µM
C[C@@H]1CC[C@@]2(OC1)OC1CC3C4CC=C5CC(O)CCC5(C)C4CCC3(C)C1[C@@H]2C (stereo partly drawn) | . | . | . | . | - | .
COc1ccccc1NC(=O)c1c(Nc2ccccc2F)sc(C(=O)Nc2cccc(Cl)c2)c1N | 16µM | - | ? | - | ? | ?
O=S(=O)(c1cccc(C(F)(F)F)c1)N1CCN(c2nc(-c3cccs3)nc3cc(Cl)ccc23)CC1 | - | . | . | - | . | .
Cc1ccc(N(CC(=O)Nc2cc(Cl)ccc2Oc2ccccc2)S(C)(=O)=O)c(C)c1 | ? | - | 7.1µM | - | - | -
CN(C)C(=O)c1ccc2c(c1[N+](=O)[O-])C(=O)c1ccccc1C2=O | 10µM | - | - | - | - | -
CCOC(=O)c1c(NC(=O)CSc2cn(CCNC(=O)c3ccccc3OC)c3ccccc23)sc2c1CCC2 | ? | - | - | - | - | -
O=C(CCN1CCCC1Cc1ccccc1)c1ccc2c(c1)OCCO2 (stereo not drawn) | 11.2µM | - | - | - | ? | .
COc1ccc(OC)c(CNC(=O)C2CCCCN2S(=O)(=O)c2ccc(F)cc2)c1 (stereo not drawn) | 7.94µM | . | ? | - | - | -
O=C(N/N=C/c1ccc(O)cc1O)c1ccncc1 | - | - | ? | - | 22.4µM | -
COc1ccc(N(CC(=O)NCc2ccccc2)S(=O)(=O)c2c(C)noc2C)cc1 | - | - | - | - | - | -
CC/C=C/[C@@H](c1ccccc1)[C@H](C)C(O)CC(=O)SC(C)(C)C (stereo partly drawn) | ? | . | . | - | . | .
Clc1ccc(-c2cc(CN3CCOCC3)no2)cc1 | - | - | - | - | - | -
CCOc1ccc(Nc2nc(Cc3nnc(SCC(=O)c4ccc(C)c(C)c4)o3)cs2)cc1 | - | - | 11µM | - | - | -
Cc1ccccc1-c1cc(C(=O)NCc2ccc(OC(F)(F)F)cc2)n(CC2CC(c3cccnc3)=NO2)n1 (stereo not drawn) | ? | - | 22µM | - | - | -
CCCCC(=O)Nc1ccc(C)c(S(=O)(=O)N2CCCCCC2)c1 | ? | - | ? | - | - | -
O=C(CCN1CCN(c2ccccc2)CC1)N/N=C/c1ccccc1O | ? | - | ? | - | 27µM | -
COc1ccc(C=Cc2cc(OC)c(OC)c(OC)c2)cc1O | . | . | . | . | - | .
Cc1ccc(SC2=NS(=O)(=O)c3ccccc32)c(C)c1 | - | . | . | - | . | .
O=C(NCc1cccc(Cl)c1)c1cccc2c(-c3cccnc3)coc12 | ? | - | ? | - | 28.2µM | 20µM
SMILES | TGFb SMAD3 inh | GLP1R ag | GLP1R inv ag | HepG2 tox | ATXN2 expr inh | S2 tox
Cn1nnnc1Sc1ncnc2scc(-c3ccsc3)c12 | 13µM | - | . | - | 14µM | ?
CC(C)CC(=O)NC(=S)Nc1ccc(N2CCN(C(=O)c3cccs3)CC2)cc1 | ? | - | 10µM | - | ? | ?
CC(C)(C)n1ncc2c(=O)n(Cc3c(F)ccc(F)c3Cl)cnc21 | - | . | . | - | . | .
COc1cccc(CC2(CO)CCCN(Cc3cc4ccccc4[nH]3)C2)c1 (stereo not drawn) | 11µM | - | ? | - | - | -
Cc1ccc2c(c1)C1CN(C)CCC1N2C(=O)COc1ccc(N(C)C(=O)c2ccccc2)cc1 (stereo not drawn) | ? | - | ? | - | - | -
O=C(Nc1ccc(Nc2ccccc2)cc1)c1ccc(Cl)cc1Cl | - | - | 8.91µM | - | ? | ?
CC(C)c1cc(-c2n[nH]c(=O)n2-c2ccc3c(ccn3C)c2)c(O)cc1O | . | . | . | . | 0.0769µM | .
CC(=O)NC(c1ccc(C)cc1)c1cc(Cl)c2cccnc2c1O (stereo not drawn) | ? | - | ? | - | 11.2µM | -
CCOC(=O)c1c(-c2ccccc2)oc2ccc(O)c(CN3CCN(C)CC3)c12 | ? | - | 3.2µM | - | - | -
CN(C(=O)COc1ccccc1C(=O)Nc1ccccc1)c1ccccc1 | ? | . | . | - | . | .
